Assay results as given in PubChem BioAssay (NCATS).
A number with no mark means an inactive call. Results filed as inconclusive are left out. The source made the active and inactive calls. Calls follow the shape of the dose curve; as a rule, active = well fitted curve in the direction sought with a large enough effect; inconclusive = small, poorly fitted or top-dose-only effect, or another doubt; inactive = no such curve, though single readings can be large; an effect the other way counts as inactive or inconclusive.

Target: Alpha-galactosidase (Coffea arabica) (UniProt Q42656)
Assay: Counterscreen for Glucocerebrosidase Inhibitors: qHTS Assay for Coffee Bean alpha-Galactosidase at pH 4.5 (AID 957);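 also: plate controls were enzyme alone for no effect and no enzyme for full effect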
Conditions: purified coffee bean alpha-galactosidase, fluorogenic substrate; series mostly up to 76.9 µM; activity change, negative = inhibition: at the top concentration
Method in brief: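 Fluorogenic read-out: 4-methylumbelliferone at Ex 365/Em 440 nm after NaOH/glycine stop (pH 10). Enzyme 2 nM, 4-MU-alpha-galactoside 80 uM, citrate buffer pH 4.5, 20 min RT; normalized to no-enzyme and enzyme controls.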

Sequence of Alpha-galactosidase (Coffea arabica) (Q42656 whole entry, looked up): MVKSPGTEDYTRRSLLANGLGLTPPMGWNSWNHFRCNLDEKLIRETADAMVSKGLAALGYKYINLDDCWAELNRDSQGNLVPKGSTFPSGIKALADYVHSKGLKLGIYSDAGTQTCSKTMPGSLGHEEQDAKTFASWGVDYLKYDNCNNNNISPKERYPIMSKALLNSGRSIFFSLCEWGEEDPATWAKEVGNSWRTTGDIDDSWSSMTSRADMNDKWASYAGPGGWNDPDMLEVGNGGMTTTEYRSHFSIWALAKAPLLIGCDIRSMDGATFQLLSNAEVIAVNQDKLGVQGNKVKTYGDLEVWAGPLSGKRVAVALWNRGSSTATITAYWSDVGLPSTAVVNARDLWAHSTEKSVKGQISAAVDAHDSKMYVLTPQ

Row | Structure (SMILES) | activity change, negative = inhibition | outcome
1 | Cc1nc(-c2ccc(-c3ccc(C(=O)N4CCc5cc6c(cc54)C4(CCN(C)CC4)CO6)cc3)c(C)c2)no1 | -4.58% | 
2 | Cc1cccc(C#Cc2ccccc2)n1 | 0.0404% | 
3 | CC1=NN=C(c2ccc(N)cc2)c2cc3c(cc2C1)OCO3 | -6.22% | 
4 | NCCc1c[nH]c2ccc(O)cc12 | 0.754% | 
5 | CCCN1CCC[C@H](c2cccc(O)c2)C1 |  | inactive
6 | CCCN1CCO[C@@H]2c3cc(O)ccc3OC[C@H]21 |  | inactive
7 | O=C1CCCN1CC#CCN1CCCC1 | -1.18% | 
8 | CCn1cc(C(=O)O)c(=O)c2cc3c(cc21)OCO3 | -6.09% | 
9 | c1ccc(CCCN2CCN(CCOC(c3ccccc3)c3ccccc3)CC2)cc1 | -10.6% | 
10 | CNCCc1c[nH]c2ccc(O)cc12 | 1.17% | 

Tested on: not listed separately
Assay: MultiTox-Fluor Cytotoxicity Assay - LYMP1-002 - Dead Cells (AID 960);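 also: cells exposed to compound for 16 h at 37 °C; 0% = DMSO and 100% = tetraoctylammonium bromide; nearly all actives have a fitted effect of over 60% in size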
Conditions: LYMP1-002 lymphoblastoid cells, dead-cell protease fluorescence; series mostly up to 46.1 µM; cytotoxicity (dead cells): at the top concentration
Method in brief: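 Readout: fluorescence at 485/520 from cell-impermeant bis-AAF-R110 cleaved by proteases leaking from damaged cells. LYMP1-002 lymphoblastoid line, 16 hr compound treatment at 37 C, concentration-response in qHTS format; Hill-equation AC50 values.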

Row | Structure (SMILES) | cytotoxicity (dead cells) | outcome
11 | O=[N+]([O-])c1cc([N+](=O)[O-])c2ccccc2c1 | 20.7% | 
12 | CN(C)NC(=O)CCC(=O)O | 8.54% | 
13 | CCOP(=O)(NC(C)C)Oc1ccc(SC)c(C)c1 (stereo not drawn) | 10.2% | 
14 | O=[N+]([O-])c1c2ccccc2cc2ccccc12 | 26.3% | 
15 | O=[N+]([O-])c1c(Cl)c(Cl)cc(Cl)c1Cl | 14.7% | 
16 | O=S(=O)(c1ccc(Cl)cc1)c1ccc(Cl)cc1 | 27.1% | 
17 | Nc1ccc(Sc2ccc(N)cc2)cc1 | -21.7% | 
18 | Cc1cc(O)ccc1Cl | 6.74% | 
19 | CCCCCCCCc1ccc(O)cc1 | 18.6% | 
20 | O=C(O)C(Cl)Cl | 25.3% | 
21 | Nc1ccc(Cl)cc1N | -9.92% | 
22 | COC(C)(C)CCCC(C)C/C=C/C(C)=C/C(=O)OC(C)C (stereo not drawn) | 20.1% | 
23 | c1cc2ccc3cccc4ccc(c1)c2c34 | -13.4% | 
24 | Nc1ccc([N+](=O)[O-])cc1 | 26.4% | 
25 | CC(=O)[O][Hg][c]1ccccc1 | -152% | 
26 | C=CC(=O)NCNC(=O)C=C | 8.64% | 
27 | OCCCBr | 6.59% | 
28 | C1CCC(NC2CCCCC2)CC1 |  | inactive
29 | O=C(O)COc1ccccc1 | -10.1% | 
30 | CN(C)[C@@H]1C(=O)C(C(N)=O)=C(O)[C@@]2(O)C(=O)C3=C(O)c4c(O)cccc4[C@@](C)(O)[C@H]3[C@H](O)[C@@H]12 | -13.1% | 
31 | Nc1ccc(Cl)cc1 | -4% | 

Tested on: not listed separately
Assay: MultiTox-Fluor Cytotoxicity Assay - LYMP1-003 - Dead Cells (AID 961);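 also: cells exposed to compound for 16 h at 37 °C; nearly all actives have a fitted effect of over 70% in size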; also: potency is read from the fitted curve at half-maximal effect;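 as to cytotoxicity (dead cells): 0% = DMSO and 100% = tetraoctylammonium bromide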
Conditions: LYMP1-003 lymphoblastoid cells, dead-cell protease fluorescence; series mostly up to 92.2 µM; cytotoxicity (dead cells): at the top concentration
Method in brief: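 Human lymphoblastoid LYMP1-003 cells (2500/well) were treated with compounds for 16 hr at 37 C in complete medium. Dead-cell protease release was read by bis-AAF-R110 fluorescence (Ex/Em 485/520). AC50 came from Hill fits, normalized to DMSO and 15 uM tetraoctylammonium bromide.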

Row | Structure (SMILES) | cytotoxicity (dead cells) | Potency
32 | O=[N+]([O-])c1cc([N+](=O)[O-])c2ccccc2c1 | 14.7% | 
33 | CN(C)NC(=O)CCC(=O)O | -5.54% | 
34 | CCOP(=O)(NC(C)C)Oc1ccc(SC)c(C)c1 (stereo not drawn) | -21.2% | 
35 | O=[N+]([O-])c1c2ccccc2cc2ccccc12 | 4.85% | 
36 | O=[N+]([O-])c1c(Cl)c(Cl)cc(Cl)c1Cl | -0.261% | 
37 | O=S(=O)(c1ccc(Cl)cc1)c1ccc(Cl)cc1 |  | inactive
38 | COc1ccc(C(c2ccc(OC)cc2)C(Cl)(Cl)Cl)cc1 |  | inactive
39 | CC(C)(O)C(=O)Nc1ccc([N+](=O)[O-])c(C(F)(F)F)c1 | 2.42% | 
40 | Nc1ccc(Sc2ccc(N)cc2)cc1 | -7.94% | 
41 | Cc1cc(O)ccc1Cl | 0.817% | 
42 | CCCCCCCCc1ccc(O)cc1 | 11.6% | 
43 | O=C(O)C(Cl)Cl | -8.48% | 
44 | Nc1ccc(Cl)cc1N | -18.4% | 
45 | COC(C)(C)CCCC(C)C/C=C/C(C)=C/C(=O)OC(C)C (stereo not drawn) | -2.82% | 
46 | c1cc2ccc3cccc4ccc(c1)c2c34 | 11.8% | 
47 | Nc1ccc([N+](=O)[O-])cc1 | -11.8% | 
48 | CCOCCOC(C)=O | -14% | 
49 | CC(=O)[O][Hg][c]1ccccc1 |  | 2.51 µM (active)
50 | CCCCC(CC)COC(=O)c1ccccc1C(=O)OCC(CC)CCCC (stereo not drawn) | 6.04% | 
51 | C=CC(=O)NCNC(=O)C=C | -6.37% | 
52 | OCCCBr | -6.68% | 
53 | C1CCC(NC2CCCCC2)CC1 |  | inactive
54 | O=C(O)COc1ccccc1 | 2.83% | 
55 | CN(C)[C@@H]1C(=O)C(C(N)=O)=C(O)[C@@]2(O)C(=O)C3=C(O)c4c(O)cccc4[C@@](C)(O)[C@H]3[C@H](O)[C@@H]12 | -9.86% | 
56 | Nc1ccc(Cl)cc1 | -7.77% | 
57 | CCCCOC(=O)c1ccccc1C(=O)OCc1ccccc1 | 17.8% | 

Tested on: not listed separately
Assay: MultiTox-Fluor Cytotoxicity Assay - LYMP1-003 - Live Cells (AID 962);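 also: cells exposed to compound for 16 hours at 37 °C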; also: potency is read from the fitted curve at half-maximal effect;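 as to activity change, negative = fewer live cells: 0% = DMSO only and full loss = 92 µM tetraoctylammonium bromide; cytotoxic hits lower the live-cell protease signal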
Conditions: LYMP1-003 lymphoblastoid cells, MultiTox-Fluor live-cell protease fluorescence; series mostly up to 92.2 µM; activity change, negative = fewer live cells: at the top concentration
Method in brief: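 Readout: live-cell fluorescence (Ex/Em=405/510) from GF-AFC cleavage after 60 min MultiTox-Fluor reagent at room temperature. Lymphoblastoid LYMP1-003 cells, 16 hr compound treatment, 37 C. Concentration-response fitted to standard Hill equation for AC50.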

Row | Structure (SMILES) | activity change, negative = fewer live cells | Potency
58 | O=[N+]([O-])c1cc([N+](=O)[O-])c2ccccc2c1 | -6% | 
59 | CN(C)NC(=O)CCC(=O)O | -6.69% | 
60 | CCOP(=O)(NC(C)C)Oc1ccc(SC)c(C)c1 (stereo not drawn) | -7.57% | 
61 | O=[N+]([O-])c1c2ccccc2cc2ccccc12 | -2.17% | 
62 | O=[N+]([O-])c1c(Cl)c(Cl)cc(Cl)c1Cl | 0.0208% | 
63 | O=S(=O)(c1ccc(Cl)cc1)c1ccc(Cl)cc1 |  | inactive
64 | COc1ccc(C(c2ccc(OC)cc2)C(Cl)(Cl)Cl)cc1 |  | inactive
65 | CC(C)(O)C(=O)Nc1ccc([N+](=O)[O-])c(C(F)(F)F)c1 | -6.02% | 
66 | Nc1ccc(Sc2ccc(N)cc2)cc1 | -4.86% | 
67 | Cc1cc(O)ccc1Cl | 0.724% | 
68 | CCCCCCCCc1ccc(O)cc1 | -3.57% | 
69 | O=C(O)C(Cl)Cl | -6.73% | 
70 | Nc1ccc(Cl)cc1N | -2.25% | 
71 | COC(C)(C)CCCC(C)C/C=C/C(C)=C/C(=O)OC(C)C (stereo not drawn) | 0.207% | 
72 | c1cc2ccc3cccc4ccc(c1)c2c34 | -3.35% | 
73 | Nc1ccc([N+](=O)[O-])cc1 | -17.7% | 
74 | CCOCCOC(C)=O | -3.86% | 
75 | CC(=O)[O][Hg][c]1ccccc1 |  | 3.16 µM (active)
76 | CCCCC(CC)COC(=O)c1ccccc1C(=O)OCC(CC)CCCC (stereo not drawn) | -11.3% | 
77 | C=CC(=O)NCNC(=O)C=C | -5.77% | 
78 | OCCCBr | -7% | 
79 | C1CCC(NC2CCCCC2)CC1 |  | inactive
80 | O=C(O)COc1ccccc1 | -1.83% | 
81 | CN(C)[C@@H]1C(=O)C(C(N)=O)=C(O)[C@@]2(O)C(=O)C3=C(O)c4c(O)cccc4[C@@](C)(O)[C@H]3[C@H](O)[C@@H]12 | -7.3% | 
82 | Nc1ccc(Cl)cc1 | -5.14% | 
83 | CCCCOC(=O)c1ccccc1C(=O)OCc1ccccc1 | 4.93% | 
